The source of these data is PubChem BioAssay AID602478 (National Center for Advancing Translational Sciences (NCATS), 2012).

Records with an inconclusive call do not appear. Values without a mark were called inactive. Calls of active or inactive are those of the source. Calls follow the shape of the dose curve; as a rule, active = well fitted activation curve with a large enough effect; inconclusive = small, poorly fitted or top-dose-only effect; inactive = flat fitted curve, though single readings scatter.

Luciferin 4-monooxygenase (Photinus pyralis), sequence (P08659 whole entry, looked up): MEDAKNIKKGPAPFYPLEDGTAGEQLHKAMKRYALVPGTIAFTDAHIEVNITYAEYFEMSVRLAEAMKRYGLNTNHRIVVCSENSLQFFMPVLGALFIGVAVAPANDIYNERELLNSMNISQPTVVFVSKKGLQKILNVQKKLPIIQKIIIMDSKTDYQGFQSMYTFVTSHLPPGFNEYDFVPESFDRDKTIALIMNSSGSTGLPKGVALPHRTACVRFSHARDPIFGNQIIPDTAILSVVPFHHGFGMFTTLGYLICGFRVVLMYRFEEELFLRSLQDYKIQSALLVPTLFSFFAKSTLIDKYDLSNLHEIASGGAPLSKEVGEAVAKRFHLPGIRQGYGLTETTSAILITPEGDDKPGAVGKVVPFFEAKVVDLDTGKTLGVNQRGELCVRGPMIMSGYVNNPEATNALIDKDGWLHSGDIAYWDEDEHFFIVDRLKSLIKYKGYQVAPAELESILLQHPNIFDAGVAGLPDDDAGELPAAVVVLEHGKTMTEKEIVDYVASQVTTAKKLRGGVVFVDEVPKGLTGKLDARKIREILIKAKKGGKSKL

In the assay the target is Luciferin 4-monooxygenase (Photinus pyralis) (UniProt P08659). The experiment in a line: FLuc inhibitory activity for the follow-up compounds in a cell-based translational read-through assay (72 hour incubation). To be noted: GripTite 293 FLucUGA read-through, luminescence; series mostly up to 38.3 µM; activation (luciferase signal increase): at the top concentration. The source says:
NCGC Assay Overview: Firefly (Photinus pyralis) luciferase is one of the most commonly used transcriptional reporters. It is considered one of the more dynamically responsive reporters - that is, responsive to changes in reporter transcription - as it requires no post-translational modifications and is enzymatically active directly after protein synthesis (Wood, 1998). With no endogenous expression in mammalian cells and without the requirement of external excitation, it offers very little background signal, thus generally providing excellent signal to background for most assays. Previous profiling work to determine the prevalence of compounds that affect FLuc enzymatic activity (PubChem AID 411) identified that ~3% of the MLSMR library (then at ~72K) inhibited FLuc (Auld et al., 2008). […] Of the compounds identified in this profile that inhibited FLuc, 151 compounds were selected for further analysis, in an effort to better understand their mode of inhibiting FLuc. The assay described here was to determine the activity of the compounds in a cell-based firefly luciferase reporter gene assay originally designed to identify compounds that enchanced translational read-through of a FLuc cDNA that contained a premature stop codon (Auld et al., 2009; Auld et al., 2010). Compounds that enhance translational read-through or compounds that stabilize FLuc intracellularly are identified as active compounds in the assay.
NCGC Assay Protocol Summary: Reagents: Transient transfection of FlucUGA construct: TransFast Transfection Reagent (Promega #E2431); FLucUGA construct (refer to Auld et al., 2009) #GripTite 293 MSR Cell Line (Invitrogen #R795-07) #Complete growth media: DMEM (Invitrogen #11965), 10% HIFBS, 0.1mM MEM NEAA, 5mL/L pen-strep (of 5000U/mL stock), 600ug/mL Geneticin #Assay media: DMEM without phenol red (Invitrogen #21063), 5% charcoal-stripped HIFBS (Hyclone #SH30071.03), 0.1mM MEM NEAA In-house detection reagent: 300mM Tris-HCl, 300mM Trizma base, 300mM MgCl, 1% Triton-X100, 5mM DTT, 500uM Coenzyme A trilithium salt (Sigma #C3019),450uM ATP (Sigma #A7699), 1mM D-luciferin sodium salt monohydrate (Biosynth #L8240) Control compounds used were two known firefly luciferase inhibitors (3-(5-(3-chlorophenyl)-1,2,4-oxadiazol-3-yl)benzoic acid and 5-(2-fluorophenyl)-3-phenyl-1,2,4-oxadiazole), and DMSO. Assay Summary: Transient transfection of FlucUGA construct: Day 1: GripTite cells were plated in T175 flasks at a density of 1.75 x 10^7 cells/T175 flask in complete growth media without Geneticin and allowed to grow ON in a 37 degrees Celsius incubator. Day 2: Cells in T175 flask were transfected - with 10ug of DNA and 30uL Transfast in 12mL complete growth media without serum and without Geneticin for 4 hours at 37 degrees Celsius. After incubation, cells were trypsinized, spun down, and resuspended to a concentration of 3.3 x 10^5 cells/mL in assay media. 6uL of cells in assay buffer were dispensed at 2000cells/well (3.3 x 10^5 cells/mL) into Greiner solid-white TC-treated 1536-well plates using a Multidrop Combi (Thermo Fisher Scientific). Plates were incubated for one hour at 37 degree Celsius, 95% humidity, 5% CO2. These assay plates were then treated with 23nL of compound or DMSO using a Kalypsys pin tool, which allows for delivery of a 12-point titration of each compound to the assay plate, with a final compound concentration ranging from approximately ~38uM to 0.2nM. Assay plates were then incubated for 72 hours. After incubation, plates were washed three times with DPBS (7uL/well). After the third wash, 6uL of DPBS was added to each well. 3uL of 3X luciferase detection reagent was then added to each well using a flying reagent dispenser (FRD). After a 15 minute incubation to allow for cell lysis, luciferase activity was measured using a ViewLux CCD imager (PerkinElmer), with an average exposure time of 2-12 seconds.
Consider `Cc1ccc(C(=O)Nc2ccc(C(=O)O)cc2)cc1S(=O)(=O)Nc1ccccc1`, for which the “activation (luciferase signal increase)” value is 1.36%.

For `COc1cc(OC)cc(C(=O)Nc2ccccc2-c2nc3ccccc3s2)c1`, the “activation (luciferase signal increase)” value was 4.56%.

As for `Cc1ccc(C(=O)Nc2cccc(C(=O)O)c2)cc1S(=O)(=O)N1CCCCC1`, the Potency is 3.18 µM (active).

`Cc1ccc(C(=O)Nc2cccc(C(=O)O)c2)cc1S(=O)(=O)N1CCOCC1`: the Potency is 11.3 µM (active). Same read-out and setting: for `Nc1ccc(-c2nc3ccc(N)cc3s2)cc1` the value was 4 µM (active). As to `O=C(Nc1ccccc1C(=O)O)c1cc(S(=O)(=O)Nc2ccccc2)ccc1Cl`, the “activation (luciferase signal increase)” value was 2.25%.

With `CC(=O)Nc1cccc(C(=O)Nc2ccccc2C(=O)O)c1`, the “activation (luciferase signal increase)” value is 7.79%.

As for `COc1c(C)cccc1C(=O)Nc1ccc(-c2nc3ccccc3s2)c(Cl)c1`, the “activation (luciferase signal increase)” value is 0.556%. Still for that read-out and setting: for `O=C(Nc1ccccc1C(=O)O)c1cccc(NC(=O)c2ccc(Br)o2)c1` the value was 2.35%; for `COc1ccc2nc(NC(=O)CCc3nc(-c4ccccc4F)no3)sc2c1`, 13.1%. For the compound `CCn1c(C)nc2cc(-c3nc4n(n3)Cc3ccccc3-4)ccc21`, the Potency was 0.0798 µM (active). In the case of `CC(=O)Oc1ccc(C(=O)Nc2ccccc2C(=O)Nc2ccc(C(=O)O)cc2)cc1`, the “activation (luciferase signal increase)” value is -0.991%. The same measure, in the same setting: next, `O=C(Nc1ccccc1C(=O)O)c1cccc(S(=O)(=O)N2CCCC2)c1`: 4.36%. On to `CN(C)c1cccc(C(=O)Nc2ccc(-c3nc4ccccc4s3)cc2)c1`, for which the Potency is 1.79 µM (active). Take `Cc1c(NC(=O)c2cccs2)cccc1-c1nc2ccccc2s1`: the “activation (luciferase signal increase)” value is 17.8%. On the same count and under the same terms, next, `O=C(COC(=O)c1ccccc1[N+](=O)[O-])c1ccc2c(c1)OCO2`: 3.99%; `O=C(O)c1cccc(NC(=O)c2ccc(S(=O)(=O)c3ccccc3)cc2)c1`: -1.83%. Same read-out and setting: for `CC(C)C(=O)Nc1cccc(C(=O)Nc2ccccc2C(=O)O)c1` the value was 6.56%. Same read-out and setting: next, `Cc1cccc(C(=O)Nc2ccccc2C(=O)Nc2ccc(C(=O)O)cc2)c1`: 4.31%; `O=C(O)c1ccccc1NC(=O)c1ccccc1Nc1ccccc1`: 2.54%; `CC(C)CC(=O)Nc1cccc(C(=O)Nc2ccccc2C(=O)O)c1`: -2.22%. For the compound `O=C(Nc1ccc(Cl)cc1-c1nc2ccccc2s1)c1ccco1`, the “activation (luciferase signal increase)” value was 9.31%. Consider `Nc1ccc(-c2nc3ccc(C(=O)O)cc3s2)cc1`, for which the Potency is 0.159 µM (active). Turning to `O=C(Nc1ccccc1C(=O)O)c1ccc(NC(=O)C2CC2)cc1`, the “activation (luciferase signal increase)” value is 0.322%. Same read-out and setting: next, `Cc1cccc(C(=O)Nc2ccc(-c3nc4ccccc4s3)cc2Cl)c1`: 5.41%; `COc1ccc2nc(NC(=O)CCc3ccc(OC)c(OC)c3)sc2c1`: -1.91%. Same read-out and setting: for `COc1ccc(Br)cc1C(=O)Nc1ccc(C(=O)O)cc1` the value was 6.32%. In the case of `CCc1noc(C)c1C(=O)Nc1nc2ccc(OC)cc2s1`, the “activation (luciferase signal increase)” value was 2.59%.

On to `O=C(O)c1ccc(NC(=O)c2cccc(C(=O)Nc3ccc(C(=O)O)cc3)c2)cc1`, for which the “activation (luciferase signal increase)” value is -0.0974%. With `COc1ccc(-c2cccc(C(=O)Nc3cccc(C(=O)O)c3)c2)cc1`, the Potency is 12.6 µM (active). On the same count and under the same terms, for `CCOc1ccc2nc(NC(=O)c3cccnc3)sc2c1` the value was 3.56 µM (active); for `COc1ccc2nc(NC(=O)c3ccc([N+](=O)[O-])o3)sc2c1`, 20 µM (active); for `Oc1ccc(-c2nc3ccccc3s2)c(O)c1`, 12.6 µM (active). `CCOc1ccc2nc(NC(=O)c3cc([N+](=O)[O-])ccc3N3CCOCC3)sc2c1`: the “activation (luciferase signal increase)” value is -8.35%. Same read-out and setting: next, `COc1cccc(OC)c1C(=O)Nc1cccc(C(=O)Nc2cccc(C(=O)O)c2)c1`: 5.11%; `COc1ccc(C(=O)Nc2ccccc2-c2nc3ccccc3s2)c(OC)c1`: 2%. Same read-out and setting: next, `Cc1c(NC(=O)C(C)(C)C)cccc1-c1nc2ccccc2s1`: 16%. Still for that read-out and setting: for `CCCOc1cccc(C(=O)Nc2ccc(-c3nc4ccccc4s3)c(Cl)c2)c1` the value was 10.8%; for `O=C(Nc1ccccc1C(=O)O)c1ccc(NC(=O)C2CCCCC2)cc1`, 1.36%; for `O=C(O)c1ccc(NC(=O)c2ccccc2NC(=O)c2cccc(Br)c2)cc1`, 10.8%.
